Of roughly 8,800 targets only a part is listed; those with a hit were picked by preference. About 0.5% of all pairs of compound and target were hits.
Experiments:
Test in all cases: log2 fold change, soluble protein after heating vs DMSO (PISA); higher = thermal stabilisation; K562 lysate, 10 uM; active = over 0.2 and 3.5 SD of the protein, either way, in both replicates (recomputed)
alvocidib = compound: CN1CC[C@H](c2c(O)cc(O)c3c(=O)cc(-c4ccccc4Cl)oc23)[C@H](O)C1 [alvocidib]
Procedure, shortened: (§1)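 K562 pellets were dounce-homogenised in PBS pH 7.4 with 1 mM MgCl2, and the crude extract at 1 mg/mL protein was treated with 10 μM compound for 30 min. Aliquots were heated for 3 min across 48°C-58°C, pooled, and brought to 0.5% NP-40 at 4°C; soluble protein was the supernatant after 21,000xg for 90 min. Soluble protein was quantified by TMTpro 16plex LC-MS/MS with channel sums equalised, and reported as log2 fold change in thermal stability against DMSO controls, with values from duplicates.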

Tubastatin A = compound: CN1CCc2c(c3ccccc3n2Cc2ccc(C(=O)NO)cc2)C1 [Tubastatin A]
Procedure, shortened: as §1

[1] = compound: CNC(=O)C1=CC=CC=C1NC2=NC(=NC=C2Cl)NC3=C(C=C(C=C3)N4CCOCC4)OC
Procedure, shortened: as §1

defactinib = compound: CNC(=O)c1ccc(Nc2ncc(C(F)(F)F)c(NCc3nccnc3N(C)S(C)(=O)=O)n2)cc1 [defactinib]
Procedure, shortened: as §1

[2] = compound: CNc1nc(-c2ccc3c(N)n[nH]c3c2)cc(N2C[C@@H](C(=O)NC3CCCCC3)CC[C@H]2C)n1
Procedure, shortened: as §1

encorafenib = compound: COC(=O)N[C@@H](C)CNc1nccc(-c2cn(C(C)C)nc2-c2cc(Cl)cc(NS(C)(=O)=O)c2F)n1 [encorafenib]
Procedure, shortened: as §1

[3] = compound: COC(=O)[C@H](CCSC)NC(=O)C1=C(C=C(C=C1)NC[C@H](CS)N)C2=CC=CC=C2
Procedure, shortened: as §1

alisertib = compound: COc1cc(Nc2ncc3c(n2)-c2ccc(Cl)cc2C(c2c(F)cccc2OC)=NC3)ccc1C(=O)O [alisertib]
Procedure, shortened: as §1

[4] = compound: COc1cc2nc(-c3cc(F)ccc3O)nc(N[C@@H]3CNC[C@H]3C(C)(C)O)c2cc1OC
Procedure, shortened: as §1

gefitinib = compound: COc1cc2ncnc(Nc3ccc(F)c(Cl)c3)c2cc1OCCCN1CCOCC1 [gefitinib]
Procedure, shortened: as §1

Measured: log2 fold change

RPL8 (UniProt P62917)
inactive: alvocidib 0.007 | Tubastatin A 0.023 | [1] 0.02 | defactinib 0.038 | [2] 0.104 | encorafenib 0.022 | [3] -0.046 | alisertib 0.018 | [4] -0.008 | gefitinib 0.011

RBM5 (UniProt P52756)
inactive: alvocidib -0.226 | Tubastatin A -0.059 | [1] 0.021 | defactinib 0.01 | [2] 0.028 | encorafenib 0.044 | [3] 0.134 | alisertib -0.035 | [4] 0.182 | gefitinib 0.18

REEP5 (UniProt Q00765)
Sequence of UniProt Q00765 (Q00765 whole entry, looked up): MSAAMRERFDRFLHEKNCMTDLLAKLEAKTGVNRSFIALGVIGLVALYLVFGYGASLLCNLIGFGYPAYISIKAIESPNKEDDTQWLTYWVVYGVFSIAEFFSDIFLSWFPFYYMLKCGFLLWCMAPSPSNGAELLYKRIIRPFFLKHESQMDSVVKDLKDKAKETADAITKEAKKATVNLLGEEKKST
inactive: alvocidib -0.054 | Tubastatin A -0.004 | [1] -0.056 | defactinib 0.04 | [2] 0.035 | encorafenib 0.001 | alisertib -0.009 | [4] 0.001 | gefitinib -0.092
active: [3] 0.263

RALA (UniProt P11233)
inactive: alvocidib -0.164 | Tubastatin A 0.044 | [1] 0.016 | defactinib -0.057 | [2] 0.056 | encorafenib 0.03 | [3] -0.102 | alisertib 0.009 | [4] 0.01 | gefitinib 0.023

RIPK1 (UniProt Q13546)
inactive: alvocidib 0.001 | Tubastatin A -0.108 | [1] 0.044 | defactinib 0.065 | [2] 0.035 | encorafenib -0.017 | [3] 0.025 | alisertib -0.025 | [4] -0.016 | gefitinib 0.042

RPTOR (UniProt Q8N122)
inactive: alvocidib 0.008 | Tubastatin A -0.11 | [1] 0.036 | defactinib 0 | [2] -0.048 | encorafenib -0.004 | [3] -0.007 | alisertib -0.012 | [4] -0.005 | gefitinib -0.007

SEH1L isoform 1 (UniProt Q96EE3)
Sequence of UniProt Q96EE3 (Q96EE3 whole entry, looked up): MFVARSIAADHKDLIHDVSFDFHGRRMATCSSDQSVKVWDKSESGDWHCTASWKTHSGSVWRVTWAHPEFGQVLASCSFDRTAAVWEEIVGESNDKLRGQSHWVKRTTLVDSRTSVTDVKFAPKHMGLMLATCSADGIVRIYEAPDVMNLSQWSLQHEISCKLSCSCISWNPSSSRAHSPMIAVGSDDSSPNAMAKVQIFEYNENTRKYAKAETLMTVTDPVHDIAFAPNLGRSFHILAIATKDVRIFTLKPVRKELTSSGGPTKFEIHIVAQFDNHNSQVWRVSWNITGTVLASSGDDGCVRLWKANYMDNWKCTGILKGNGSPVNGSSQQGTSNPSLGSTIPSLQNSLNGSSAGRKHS
inactive: alvocidib -0.042 | Tubastatin A 0 | [1] 0 | defactinib -0.028 | [2] -0.014 | encorafenib -0.007 | [3] -0.077 | alisertib 0.001 | [4] 0.01 | gefitinib -0.004

RHOA (UniProt P61586)
Sequence of UniProt P61586 (P61586 whole entry, looked up): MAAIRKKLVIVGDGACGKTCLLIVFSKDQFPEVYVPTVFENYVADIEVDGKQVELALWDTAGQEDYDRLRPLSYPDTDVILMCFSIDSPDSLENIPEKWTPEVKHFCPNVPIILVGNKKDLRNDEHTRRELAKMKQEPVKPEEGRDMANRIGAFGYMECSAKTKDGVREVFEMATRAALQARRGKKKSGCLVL
inactive: alvocidib 0.093 | Tubastatin A -0.078 | [1] 0.087 | defactinib -0.029 | [2] -0.003 | encorafenib -0.042 | [3] -0.046 | alisertib 0.072 | [4] 0.029 | gefitinib 0.078

RDH10 (UniProt Q8IZV5)
Sequence of UniProt Q8IZV5 (Q8IZV5 whole entry, looked up): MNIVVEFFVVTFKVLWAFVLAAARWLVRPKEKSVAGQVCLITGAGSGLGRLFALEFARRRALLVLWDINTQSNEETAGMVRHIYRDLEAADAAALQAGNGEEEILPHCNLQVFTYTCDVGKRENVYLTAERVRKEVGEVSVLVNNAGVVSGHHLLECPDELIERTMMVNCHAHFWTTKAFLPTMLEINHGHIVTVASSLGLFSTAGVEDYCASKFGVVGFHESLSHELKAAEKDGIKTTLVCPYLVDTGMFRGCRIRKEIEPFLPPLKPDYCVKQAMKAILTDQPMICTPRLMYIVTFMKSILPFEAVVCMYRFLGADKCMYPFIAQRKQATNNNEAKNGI
inactive: alvocidib -0.013 | Tubastatin A 0.015 | [1] 0.069 | defactinib 0.009 | [2] -0.013 | encorafenib -0.001 | alisertib 0.037 | [4] 0.007 | gefitinib -0.004
active: [3] 0.346

RANBP6 (UniProt O60518)
inactive: alvocidib -0.033 | Tubastatin A -0.07 | [1] 0.008 | defactinib 0.047 | [2] 0.014 | encorafenib -0.027 | [3] 0.057 | alisertib 0.063 | [4] 0.046 | gefitinib 0.008

SEC62 (UniProt Q99442)
inactive: alvocidib 0.046 | Tubastatin A 0.07 | [1] 0.019 | defactinib 0.02 | [2] 0.045 | encorafenib -0.012 | [3] -0.084 | alisertib -0.003 | [4] -0.028 | gefitinib 0.004

RDH14 (UniProt Q9HBH5)
inactive: alvocidib -0.001 | Tubastatin A -0.033 | [1] 0.088 | defactinib -0.044 | [2] -0.123 | encorafenib -0.028 | [3] -0.199 | alisertib 0.07 | [4] -0.043 | gefitinib -0.07

SATB2 (UniProt Q9UPW6)
Sequence of UniProt Q9UPW6 (Q9UPW6 whole entry, looked up): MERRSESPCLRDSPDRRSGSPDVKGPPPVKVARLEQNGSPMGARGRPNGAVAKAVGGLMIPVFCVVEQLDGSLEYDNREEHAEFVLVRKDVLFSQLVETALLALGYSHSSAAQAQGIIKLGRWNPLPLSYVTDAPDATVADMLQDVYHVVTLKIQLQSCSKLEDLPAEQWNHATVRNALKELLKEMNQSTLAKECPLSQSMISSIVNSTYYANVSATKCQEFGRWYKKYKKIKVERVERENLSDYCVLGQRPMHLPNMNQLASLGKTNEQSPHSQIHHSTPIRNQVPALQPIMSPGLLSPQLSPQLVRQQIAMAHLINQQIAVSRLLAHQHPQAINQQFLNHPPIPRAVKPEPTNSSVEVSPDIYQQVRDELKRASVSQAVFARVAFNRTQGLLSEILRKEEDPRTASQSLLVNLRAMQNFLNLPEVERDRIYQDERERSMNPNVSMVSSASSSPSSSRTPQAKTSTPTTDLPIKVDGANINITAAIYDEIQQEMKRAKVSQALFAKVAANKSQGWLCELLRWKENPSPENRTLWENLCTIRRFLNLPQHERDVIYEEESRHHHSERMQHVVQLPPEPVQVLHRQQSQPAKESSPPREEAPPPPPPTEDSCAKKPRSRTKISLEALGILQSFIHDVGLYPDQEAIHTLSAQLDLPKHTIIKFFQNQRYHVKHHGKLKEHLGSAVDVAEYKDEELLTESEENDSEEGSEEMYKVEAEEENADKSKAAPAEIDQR
inactive: alvocidib 0.047 | Tubastatin A -0.096 | [1] -0.019 | defactinib -0.022 | [2] -0.031 | encorafenib 0.053 | [3] -0.022 | alisertib 0.024 | [4] -0.008 | gefitinib 0.01

SEC61G (UniProt P60059)
inactive: alvocidib -0.107 | Tubastatin A 0.063 | [1] 0.09 | defactinib 0.045 | [2] 0.137 | encorafenib -0.02 | [3] 0.067 | alisertib 0.053 | [4] 0.009 | gefitinib 0.036

RNASEH1 (UniProt O60930)
inactive: alvocidib 0.024

RASA3 (UniProt Q14644)
Sequence of UniProt Q14644 (Q14644 whole entry, looked up): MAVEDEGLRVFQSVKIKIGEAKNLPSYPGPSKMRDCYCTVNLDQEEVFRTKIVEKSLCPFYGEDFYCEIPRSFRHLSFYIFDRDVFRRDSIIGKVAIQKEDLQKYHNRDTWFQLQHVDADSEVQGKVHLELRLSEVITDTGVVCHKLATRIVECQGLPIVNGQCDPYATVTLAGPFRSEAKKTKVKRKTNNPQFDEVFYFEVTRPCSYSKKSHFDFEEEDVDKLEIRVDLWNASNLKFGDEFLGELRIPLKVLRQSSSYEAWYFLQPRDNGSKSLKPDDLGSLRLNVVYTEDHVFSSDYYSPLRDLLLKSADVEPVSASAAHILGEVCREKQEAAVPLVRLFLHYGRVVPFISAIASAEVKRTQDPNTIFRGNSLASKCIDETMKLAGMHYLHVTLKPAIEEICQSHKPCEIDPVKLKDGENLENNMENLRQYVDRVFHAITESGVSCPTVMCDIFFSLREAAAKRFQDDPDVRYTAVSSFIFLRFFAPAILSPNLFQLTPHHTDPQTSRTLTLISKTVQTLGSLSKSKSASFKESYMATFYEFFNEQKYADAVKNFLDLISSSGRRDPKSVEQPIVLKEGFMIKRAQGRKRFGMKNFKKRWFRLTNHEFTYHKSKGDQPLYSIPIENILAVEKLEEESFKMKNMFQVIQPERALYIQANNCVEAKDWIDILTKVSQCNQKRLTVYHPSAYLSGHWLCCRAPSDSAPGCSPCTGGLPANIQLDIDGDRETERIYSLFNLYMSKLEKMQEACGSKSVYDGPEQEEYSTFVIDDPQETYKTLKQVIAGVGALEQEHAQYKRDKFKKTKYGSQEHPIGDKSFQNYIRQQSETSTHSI
inactive: alvocidib -0.089 | Tubastatin A -0.246 | [1] 0 | defactinib 0.052 | [2] -0.118 | encorafenib -0.005 | [3] 0.082 | alisertib -0.006 | [4] 0.032 | gefitinib -0.043

RBM8A (UniProt Q9Y5S9)
inactive: alvocidib 0.086 | Tubastatin A 0.024 | [1] -0.024 | defactinib 0.017 | [2] -0.256 | encorafenib 0.002 | [3] -0.069 | alisertib 0 | [4] -0.062 | gefitinib -0.024

RCAN1 (UniProt P53805)
Sequence of UniProt P53805 (P53805 whole entry, looked up): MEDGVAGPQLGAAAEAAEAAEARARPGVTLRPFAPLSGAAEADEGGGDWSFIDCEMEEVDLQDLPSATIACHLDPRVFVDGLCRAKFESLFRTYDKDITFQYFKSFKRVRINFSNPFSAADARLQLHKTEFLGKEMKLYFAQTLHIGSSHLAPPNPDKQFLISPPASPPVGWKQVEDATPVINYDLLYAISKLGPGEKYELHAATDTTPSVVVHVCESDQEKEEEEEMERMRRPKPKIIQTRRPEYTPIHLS
inactive: alvocidib -0.003 | Tubastatin A -0.118 | [1] 0.052 | defactinib 0.006 | [2] 0.079 | encorafenib 0.065 | [3] 0.035 | alisertib -0.02 | [4] 0.019 | gefitinib -0.038

RIOK1 (UniProt Q9BRS2)
active: [2] 0.413
inactive: alvocidib 0 | Tubastatin A 0.005 | [1] 0.008 | defactinib -0.009 | encorafenib 0.006 | [3] -0.006 | alisertib 0.01 | [4] 0.168 | gefitinib -0.019

RHAG (UniProt Q02094)
Sequence of UniProt Q02094 (Q02094 whole entry, looked up): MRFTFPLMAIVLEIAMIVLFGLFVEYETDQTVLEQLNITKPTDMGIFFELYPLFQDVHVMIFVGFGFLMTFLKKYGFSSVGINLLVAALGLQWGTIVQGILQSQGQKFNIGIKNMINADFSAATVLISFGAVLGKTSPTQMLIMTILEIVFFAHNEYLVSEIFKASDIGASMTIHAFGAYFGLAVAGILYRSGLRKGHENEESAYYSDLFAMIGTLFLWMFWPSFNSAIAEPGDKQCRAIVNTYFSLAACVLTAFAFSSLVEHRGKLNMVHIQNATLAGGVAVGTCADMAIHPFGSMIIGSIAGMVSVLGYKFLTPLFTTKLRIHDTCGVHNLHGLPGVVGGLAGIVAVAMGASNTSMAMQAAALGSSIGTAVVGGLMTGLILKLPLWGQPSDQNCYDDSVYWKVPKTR
inactive: alvocidib -0.133 | Tubastatin A 0.031 | [1] 0.043 | defactinib -0.043 | [2] 0.037 | encorafenib 0.016 | [3] 0.02 | alisertib -0.004 | [4] 0.046 | gefitinib -0.051

RASA2 (UniProt Q15283)
inactive: alvocidib 0 | Tubastatin A -0.078 | [1] 0.019 | defactinib 0.053 | [2] -0.064 | encorafenib -0.059 | [3] 0.113 | alisertib -0.003 | [4] -0.008 | gefitinib -0.003

SEC13 isoform 3 (UniProt P55735)
Sequence of UniProt P55735 (P55735 whole entry, looked up): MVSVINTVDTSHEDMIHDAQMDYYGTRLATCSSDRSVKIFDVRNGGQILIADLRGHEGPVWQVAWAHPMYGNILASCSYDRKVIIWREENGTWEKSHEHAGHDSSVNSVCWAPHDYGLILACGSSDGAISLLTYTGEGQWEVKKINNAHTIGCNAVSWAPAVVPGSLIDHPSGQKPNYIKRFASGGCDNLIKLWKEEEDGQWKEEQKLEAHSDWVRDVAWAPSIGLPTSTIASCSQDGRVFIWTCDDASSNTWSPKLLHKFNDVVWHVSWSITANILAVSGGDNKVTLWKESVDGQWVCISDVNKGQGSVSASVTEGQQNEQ
inactive: alvocidib 0.107 | Tubastatin A 0.029 | [1] -0.024 | defactinib -0.06 | [2] -0.064 | encorafenib 0.002 | [3] -0.039 | alisertib 0.02 | [4] -0.004 | gefitinib 0.03

RPL28 (UniProt P46779)
inactive: alvocidib 0.03 | Tubastatin A 0.006 | [1] -0.009 | defactinib -0.018 | [2] 0.036 | encorafenib 0.012 | [3] -0.014 | alisertib 0.011 | [4] -0.005 | gefitinib -0.058

RABGGTB (UniProt P53611)
inactive: alvocidib -0.015 | Tubastatin A -0.043 | [1] -0.025 | defactinib 0.031 | [2] -0.021 | encorafenib 0.044 | [3] 0.065 | alisertib 0.005 | [4] 0.002 | gefitinib -0.002

RAB3IL1 (UniProt Q8TBN0)
Sequence of UniProt Q8TBN0 (Q8TBN0 whole entry, looked up): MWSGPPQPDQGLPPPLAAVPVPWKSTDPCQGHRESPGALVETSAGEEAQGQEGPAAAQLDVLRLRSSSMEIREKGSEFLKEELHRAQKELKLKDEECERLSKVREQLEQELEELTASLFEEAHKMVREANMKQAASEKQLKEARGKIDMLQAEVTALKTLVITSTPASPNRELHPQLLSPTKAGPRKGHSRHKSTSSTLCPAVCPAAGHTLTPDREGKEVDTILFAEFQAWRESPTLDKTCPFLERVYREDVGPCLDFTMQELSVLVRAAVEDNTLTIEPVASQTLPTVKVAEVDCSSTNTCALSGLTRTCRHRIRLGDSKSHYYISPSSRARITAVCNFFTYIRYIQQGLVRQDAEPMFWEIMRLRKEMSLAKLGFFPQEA
inactive: alvocidib 0.027 | Tubastatin A -0.021 | [1] 0.022 | defactinib 0.007 | [2] 0.009 | encorafenib -0.006 | [3] -0.031 | alisertib -0.013 | [4] 0.039 | gefitinib 0.014

RAB3IL1 (UniProt E9PK89)
inactive: alvocidib -0.008 | Tubastatin A -0.025 | [1] 0.023 | defactinib 0.123 | [2] 0.005 | encorafenib 0.047 | [3] 0.024 | alisertib 0.032 | [4] -0.07 | gefitinib 0

RCOR1 (UniProt Q9UKL0)
Sequence of UniProt Q9UKL0 (Q9UKL0 whole entry, looked up): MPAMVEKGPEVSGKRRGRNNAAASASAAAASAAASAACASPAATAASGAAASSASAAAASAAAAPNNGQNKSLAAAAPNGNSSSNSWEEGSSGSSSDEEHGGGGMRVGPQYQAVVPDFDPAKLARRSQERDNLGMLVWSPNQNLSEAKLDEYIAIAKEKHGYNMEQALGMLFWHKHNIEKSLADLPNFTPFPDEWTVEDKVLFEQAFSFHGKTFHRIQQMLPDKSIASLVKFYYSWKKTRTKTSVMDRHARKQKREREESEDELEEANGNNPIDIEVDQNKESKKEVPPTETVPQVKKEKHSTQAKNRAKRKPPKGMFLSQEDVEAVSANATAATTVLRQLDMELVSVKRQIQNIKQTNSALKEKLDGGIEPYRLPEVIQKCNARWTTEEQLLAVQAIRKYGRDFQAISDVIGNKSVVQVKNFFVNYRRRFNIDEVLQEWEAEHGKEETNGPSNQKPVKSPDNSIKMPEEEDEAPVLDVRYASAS
inactive: alvocidib -0.031 | Tubastatin A -0.021 | [1] -0.017 | defactinib -0.039 | [2] 0.014 | encorafenib 0.01 | [3] 0.115 | alisertib 0.023 | [4] 0.027 | gefitinib -0.011

RALGAPA1 isoform 6 (UniProt Q6GYQ0)
inactive: alvocidib -0.102 | Tubastatin A 0.033 | [1] 0.007 | defactinib 0.069 | [2] 0.003 | encorafenib 0.016 | [3] 0.094 | alisertib -0.029 | [4] 0.047 | gefitinib 0.056

SCD (UniProt O00767)
Sequence of UniProt O00767 (O00767 whole entry, looked up): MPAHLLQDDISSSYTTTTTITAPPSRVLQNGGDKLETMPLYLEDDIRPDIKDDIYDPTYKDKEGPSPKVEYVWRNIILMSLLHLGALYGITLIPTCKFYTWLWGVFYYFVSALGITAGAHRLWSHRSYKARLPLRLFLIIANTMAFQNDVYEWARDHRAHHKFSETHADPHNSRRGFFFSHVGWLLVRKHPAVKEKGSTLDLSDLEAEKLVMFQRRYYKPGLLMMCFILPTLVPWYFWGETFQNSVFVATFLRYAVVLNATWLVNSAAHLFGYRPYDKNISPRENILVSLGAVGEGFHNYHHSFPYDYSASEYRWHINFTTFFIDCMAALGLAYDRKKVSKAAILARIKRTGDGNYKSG
inactive: alvocidib -0.138 | Tubastatin A -0.015 | [1] -0.014 | defactinib -0.02 | [2] -0.091 | encorafenib -0.097 | [3] 0.076 | alisertib 0.006 | [4] 0.004 | gefitinib 0.011

RPS18 (UniProt P62269)
inactive: alvocidib -0.057 | Tubastatin A 0.04 | [1] -0.021 | defactinib 0.016 | [2] 0.025 | encorafenib -0.022 | [3] 0.054 | alisertib 0.013 | [4] 0.001 | gefitinib -0.032

Source: the supplement of paper PMC10849652
